Reference: PubChem BioAssay AID1851 (National Center for Advancing Translational Sciences (NCATS), 2009)
Among all 16,000 compounds or so, about 4,000 (25%) were called active. Not shown: some 26% with an inconclusive outcome. Not all results are given here. A number with no mark means an inactive call. Calls follow the shape of the dose curve; as a rule, active = well fitted curve in the direction sought with a large enough effect; inconclusive = small, poorly fitted or top-dose-only effect, or effect the other way; inactive = no such curve, though single readings can be large or run the other way.

These molecules were tested against Cytochrome P450 2C9 (Homo sapiens) (UniProt P11712) (assay: Cytochrome panel assay with activity outcomes). Details: recombinant CYP, pro-luciferin dealkylation, luminescence, p450-cyp2c9; series mostly up to 57.1 µM; activity, negative = inhibition: at the top concentration.
% is scaled to controls: 0 for no effect and ±100 for the full control effect.

Cytochrome P450 2C9 (Homo sapiens), sequence (P11712 whole entry, looked up): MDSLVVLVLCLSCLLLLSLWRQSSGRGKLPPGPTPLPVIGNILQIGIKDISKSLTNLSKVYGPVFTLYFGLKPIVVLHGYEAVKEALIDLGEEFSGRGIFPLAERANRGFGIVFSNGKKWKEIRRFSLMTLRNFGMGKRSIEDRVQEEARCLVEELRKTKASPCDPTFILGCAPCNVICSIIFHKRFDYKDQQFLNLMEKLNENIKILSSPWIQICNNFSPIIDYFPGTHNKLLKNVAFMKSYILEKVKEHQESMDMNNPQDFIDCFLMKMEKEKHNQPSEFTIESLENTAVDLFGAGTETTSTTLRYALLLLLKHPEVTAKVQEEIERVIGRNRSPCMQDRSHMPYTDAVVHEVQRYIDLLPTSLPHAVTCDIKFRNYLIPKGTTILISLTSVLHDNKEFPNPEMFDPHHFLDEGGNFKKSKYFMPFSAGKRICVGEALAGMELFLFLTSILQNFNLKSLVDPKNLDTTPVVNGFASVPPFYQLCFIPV

SMILES	AC50	activity, negative = inhibition
CC(C)=CCC/C(C)=C/CO/N=C1/C[C@@H](O)[C@@H](O)[C@@H]2[C@@H]3C(=O)N(C[C@@H]4CCCO4)C(=O)[C@H]3CC[C@H]12	–	4.47% [at 11.4 µM]
O=C(/C=C/c1ccc2c(c1)OCO2)NCCSCc1cccc(Cl)c1	5.01 µM (active)	–
Cn1cnnc1SCC(=O)OCN1C(=O)c2ccccc2C1=O	–	-14.3%
Cc1ccc(-c2nc3ncccn3c2NC(=O)C2CC2)cc1	–	6.9%
COC(Cc1nnc(SC)n1-c1ccccc1)OC	–	-7.18%
COc1ccc(C(CNC(=O)c2cc(=O)[nH]c3ccccc23)N2CCCC2)cc1 (centres undefined)	–	6.96%
O=C(O)c1c[nH]c2c(ccc3[nH]cc(C(=O)O)c(=O)c32)c1=O	–	12.3% [at 11.4 µM]
CCOC(=O)N1CCN(C(=O)c2oc3ccc(S(=O)(=O)N4CCCCC4)cc3c2C)CC1	10 µM (active)	–
O=C(c1cccc(F)c1)N1CCC2(CCCN(c3cccc(-c4ccccc4)c3)C2)CC1	12.6 µM (active)	–
CC(NC(=O)C1(C)CC1(Br)Br)C(C)(C)C (centres undefined)	31.6 µM (active)	–
CN(C)c1ncc2nc(-c3ccc(F)cc3)c(=O)n(C)c2n1	–	-0.0101%
NNC(=O)CCc1ccc2ccc3ccccc3c2c1	1.58 µM (active)	–
CC(O)CN(CCC(N)=O)CCC(N)=O (centres undefined)	–	-3.23%
c1ccc(-c2c3ccccc3nc3[nH]c4ccccc4c23)cc1	10 µM (active)	–
O=C(CSc1nc2ccccc2s1)NNC(=S)Nc1ccc(Br)cc1	5.01 µM (active)	–
COCCn1c(=O)cnc2cnc(Oc3ccc(OC)cc3)nc21	–	0.762%
COc1ccc(/C=N/NC(=O)c2cc(-c3ccc(C)cc3C)nc3ccccc23)cc1COC(C)=O	0.794 µM (active)	–
CCNc1ncc2nc(-c3cc(F)cc(F)c3)c(=O)n(-c3ccc(OC)cc3)c2n1	–	13.1%
CCCCOc1ccc(-c2nnn(CC(=O)c3c[nH]c4ccccc34)n2)cc1	–	-13.3%
CCOC(=O)/C(C#N)=C1/C=CN(C)C=N1	–	-14.9%
NC(=O)CC(c1ccccc1)c1ccco1 (centres undefined)	inactive	–
Cc1ccc(/C=C/c2ccc(=O)n(Cc3ccc(Cl)cc3Cl)n2)cc1	3.16 µM (active)	–

SMILES	AC50	activity, negative = inhibition
COC(=O)CC[C@@H](C)[C@H]1CC[C@H]2[C@H]3CC[C@H]4C[C@@H]5CC[C@@]4(C)C3(O5)[C@@H](Br)[C@@H](Br)[C@@]12C	2.51 µM (active)	–
Cc1ccc(/C=C/C(=O)N2CC(C)CC(C)C2)o1 (centres undefined)	15.8 µM (active)	–
Nc1cc(Cl)nc(N/N=C/c2ccccc2[N+](=O)[O-])n1	–	15.6%
CCNC(=S)NNC(=O)c1cc(C)on1	–	-15.8%
CCCCOc1ccc(S(=O)(=O)Nc2cccnc2)cc1	1.26 µM (active)	–
C[C@@H]1/C=C\CC(=O)OC[C@H](C)C(=O)N2CCC[C@@H]2C(=O)OC1	–	-11.7% [at 11.4 µM]
Cc1ccc(S(=O)(=O)N2CCN(S(C)(=O)=O)C2)cc1	–	-15.6%
COc1ccccc1CNC(=O)CSc1nc2nc(C)cc(C)n2n1	–	43.7%
CCC[C@@H]1C[C@@]1(CCC)C(NC(=O)c1ccco1)c1ccc(Cl)cc1 (some centres undefined)	15.8 µM (active)	–
c1nc(NC2CC2)c2cc(-c3ccoc3)ccc2n1	–	-5.58% [at 2.29 µM]
CC(C)NC(=O)N1CCCC2(CCN(C(=O)c3ccco3)CC2)C1	–	1.86%
O=C(N/N=C1/C[C@@H](O)[C@@H](O)[C@@H]2[C@@H]3C(=O)N(Cc4ccccc4)C(=O)[C@H]3CC[C@H]12)OCc1ccccc1	–	4.61% [at 11.4 µM]
CC(C)(C)c1ccc(COC(=O)CNC(=O)CNC(=O)Cc2ccccc2)cc1	–	-35.6%
O=C(/C=C/c1cccc(Cl)c1)Nc1ccncc1	0.0447 µM (active)	–
O=C(CCNC(=O)Cn1cnc2ccccc2c1=O)NCC1COc2ccccc2O1 (centres undefined)	10 µM (active)	–
CS(=O)(=O)N1CCC2(CCN(C(c3ccccc3)c3ccccc3)CC2)CC1	inactive	–
O=c1c2ccccc2nc2n1CCC2	–	-23%
COc1ccc(-c2cc(C(F)(F)F)n3nc(C(=O)N4CCCCC4)cc3n2)cc1	25.1 µM (active)	–
Clc1ccccc1-c1nc(-c2ccccc2)n[nH]1	28.2 µM (active)	–
COc1cccc2c1C(=O)c1c(O)c3c(c(O)c1C2=O)C[C@](O)(C(=O)CO)C[C@H]3O[C@@H]1C[C@H](N)[C@H](O)[C@H](C)O1	–	-8.75% [at 25.6 µM]
CSc1ccccc1NC(=O)CSCc1ccc(C)cc1	10 µM (active)	–
Cc1ccc(C(=O)ON=C2CCN(S(=O)(=O)c3ccccc3)CC2)cc1	–	13.9%
